Most compounds without a hit are left out; they make up all but 4.8% or so of the library.
TGFb inhibitor – qHTS for Inhibitors of TGF-b | HepG2 CAGA-GFP TGF-b/SMAD3 reporter, GFP fluorescence, 18 h; TGF-beta stimulated, 500 pg/mL final | Potency, µM (series often up to 46.1 µM), without a hit: at the highest dose activity, negative = inhibition, hits mostly inhibitors | 410,000 tested, 1.2% active; note: potency is the fitted concentration of half-maximal effect; % is set by controls: 0 for no effect and ±100 for the full control effect; nearly all actives have a fitted effect of over 65% in size
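Per well, imaged GFP fluorescence of HEPG2 CAGA-GFP cells gives the signal; cells get compound, then TGF-beta (500 pg/mL final), 18 h at 37 degrees C; %Activity versus -TGF-beta and +DMSO controls.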
HepG2 viability – qHTS for Inhibitors of TGF-b: Cytotox Counterscreen | 410,000 tested, 0.76% active | HepG2 CAGA-GFP viability, ATP luminescence, 18 h | Potency, µM (doses to about 46.1 µM), for inactives: top-dose activity change, negative = cytotoxicity, most hits filed as cytotoxic; note: potency is the fitted concentration of half-maximal effect
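CellTiter-Glo luminescence gave cytotoxicity after 18 hours at 37 degrees C. The cells were HepG2 CAGA-GFP in 1% FBS DMEM, stimulated with 500 pg/mL TGF-beta after compound addition. %Activity was normalised to no-cell wells (complete cell-killing) and DMSO (no toxicity), and curves were fitted and classified.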
ATXN2 expr inh – Primary qHTS for Inhibitors of ATXN expression | 360,000 tested, 0.72% active | Potency, µM (titrated, usually from 57 µM), inactives show at the highest dose activity change, negative = inhibition, usual class: inhibitors | HEK-293 ATXN2-luciferase reporter, luminescence, 24 h; note: potency is the fitted concentration of half-maximal effect; % is set by controls: 0 for no effect and ±100 for the full control effect; nearly all actives have a fitted effect of over 55% in size
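ATXN2-luciferase reporter cells (luciferase flanked by upstream and downstream ATXN2 gene portions) were treated 24 h at 37 °C with compounds at up to 57 uM. SteadyGlo luminescence gave expression; GF-AFC fluorescence gave viability.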
DRD3 antagonist – qHTS of D3 Dopamine Receptor Antagonist: qHTS | D(3) dopamine receptor (Homo sapiens), P35462 | D3R cells, DiscoveRx beta-arrestin luminescence, antagonist mode; stronger effect = lower value | max response, negative = inhibition, % | 360,000 tested, 2.5% active; in the data active = max response below about -50%; inconclusive = no clear call, values can overlap the other calls; note: % is set by controls: 0 for no effect and ±100 for the full control effect
Target sequence (P35462 whole entry, looked up): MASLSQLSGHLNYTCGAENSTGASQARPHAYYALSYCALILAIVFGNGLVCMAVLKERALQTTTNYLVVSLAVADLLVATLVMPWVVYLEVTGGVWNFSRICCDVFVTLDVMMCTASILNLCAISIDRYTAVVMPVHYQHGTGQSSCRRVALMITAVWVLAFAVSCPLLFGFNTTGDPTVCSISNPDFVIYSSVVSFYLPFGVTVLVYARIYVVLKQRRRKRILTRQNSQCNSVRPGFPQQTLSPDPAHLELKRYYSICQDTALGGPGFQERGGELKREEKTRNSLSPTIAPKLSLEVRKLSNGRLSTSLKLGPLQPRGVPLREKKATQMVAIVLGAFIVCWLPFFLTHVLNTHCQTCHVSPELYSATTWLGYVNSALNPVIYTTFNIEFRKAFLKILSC
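Cells expressing the human receptor were seeded at 1500 cells/well, incubated overnight at 37 degrees C in 5% CO2, then exposed to library compounds with dopamine controls for 90 minutes at 37 degrees C before luminescent detection.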
DRD3 agonist – qHTS of D3 Dopamine Receptor Agonist: qHTS. D3R DiscoveRx beta-arrestin cells, luminescence, 90 min. max activation, %. 410,000 tested, 0.58% active; in the data active = max activation above about 30%; note: 0% is about no effect
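Agonist-mode cell screen: cells plated at 1500/well and incubated overnight at 37 °C, then exposed to library compounds for 90 min at 37 °C. Detection reagent was added for 30–60 min at room temperature, and luminescence was read.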
ATXN viability – Viability Counterscreen for Primary qHTS for Inhibitors of ATXN expression | 400,000 tested, 0.49% active | S2 cells (HEK-293 line with an ATXN2-luciferase reporter) viability, CellTiter-Fluor protease fluorescence, 24 h | Potency, µM (titrated, usually from 56.7 µM), hits mostly cytotoxic; note: potency is the fitted concentration of half-maximal effect; nearly all actives have a fitted effect of over 40% in size
Numbers without * were called inactive; i = inactive; ? = inconclusive; · = no result shown. Unless noted, calls come from the whole dose curve; as a rule, active = well fitted curve in the direction sought with a large enough effect; inconclusive = small, poorly fitted or top-dose-only effect, or another doubt; inactive = no such curve, though single readings can be large; an effect the other way counts as inactive or inconclusive.

SMILES | TGFb inhibitor | HepG2 viability | ATXN2 expr inh | DRD3 antagonist | DRD3 agonist | ATXN viability
CC(=O)c1ccc(NC(=O)CN2C(=O)c3cccnc3Sc3ccccc32)cc1 | 6% | -3% | 32% | · | 1 | i
COc1ccccc1C1CN(Cc2c(C)nn(C)c2Cl)Cc2ccccc2O1 (stereo unspecified) | · | · | · | · | · | i
O=C1CC(=C(c2ccccc2)c2ccccc2)C(=O)N1CCCCN1CCN(c2cccc(Cl)c2)CC1 | ? | -19% | 2% | -52* | 23 | i
Clc1ccc(Cl)c(OCCCCNCc2ccccc2)c1 | ? | 16µM* | -13% | -69* | -13 | i
O=C(CSc1ncc2c(n1)-c1ccccc1N(Cc1ccc(Cl)cc1)S2(=O)=O)c1ccc(Cl)cc1 | -24% | -46% | -2% | · | -14 | i
CCC(C)NCCOCCOc1ccccc1-c1ccccc1 (stereo unspecified) | -10% | -29% | -17% | -69* | -27 | i
O=C(c1ccc([N+](=O)[O-])cc1[N+](=O)[O-])N1CCc2ccccc21 | ? | -85% | -11% | -51* | -13 | i
COc1ccc(CCCC(=O)N/N=C/c2cccc(OC)c2O)cc1C | ? | -15% | 13µM* | 14 | 1 | i
O=C(CCl)Nc1ccc(N=Nc2ccccc2)cc1 | ? | 22µM* | · | -18 | 2 | 20µM*
CCN1CCN(c2nc(Nc3ccc(C)c(C)c3)nc(N)c2[N+](=O)[O-])CC1 | 16% | 15% | -13% | -83* | -39 | ?
COc1ccc(F)c(CN2CCN(CCc3ccccc3)C(CCO)C2)c1 (stereo unspecified) | 32% | -35% | 3% | ? | -9 | i
CN(C)c1cccc(C(=O)OCc2cc(=O)oc3cc(O)ccc23)c1 | -7% | 9% | 24% | 2 | 1 | ·
O=[N+]([O-])c1c(Nc2ccccc2O)cc(Cl)c2nonc12 | 4µM* | 10µM* | 13µM* | -140* | -33 | 13µM*
COc1cc(CN2CCc3nnc(C(NS(C)(=O)=O)C(C)C)n3CC2)ccc1F (stereo unspecified) | · | · | · | · | · | i
CC(C)(C)n1ncc2c(=O)n(Cc3ccc(Cl)c(OC(F)(F)F)c3)cnc21 | ? | -21% | · | · | · | ·
CCOC(=O)c1cc(OC)c2cccc(CN3CCC(C)(C(=O)NCCOC)C3)c2c1 (stereo unspecified) | -1% | -9% | -8% | 17 | 11 | i
COc1cccc(-c2cc(NC=O)c3ncc(-c4cccc(C(=O)N(C)C)c4)n3c2)c1 | -27% | -19% | ? | 10 | 6 | ?
CCOc1ccccc1CN1CCN(CCCc2ccccc2)CC1CCO (stereo unspecified) | -3% | -18% | 110% | -73* | -21 | i
Cc1nc(N2CCN(Cc3ccccc3)CC2)nc2c1CCC2 | -19% | -19% | -11% | -67* | -17 | i
Cc1c(Cl)ccc2sc(N3CCN(C(=O)CS(=O)(=O)c4ccccc4)CC3)nc12 | 10µM* | -43% | 20µM* | · | 1 | ?
CCC1=NN(C(=O)CCc2ccccc2)C(O)(C(F)(F)F)C1 (stereo unspecified) | 3% | 8% | -1% | ? | -2 | i
Cc1ccc(C)c2sc(NC(=O)c3ccc(N4CCCCC4)c([N+](=O)[O-])c3)nc12 | 12% | 3% | -3% | -59* | 5 | i
CCC(C)(C)NC(=O)C1CCN(S(=O)(=O)c2c(C)noc2/C=C/c2ccc(C)cc2)CC1 | -8% | -14% | -1% | · | -14 | i
CCc1ccc(CNC(=O)CCCn2ccc3cc(S(=O)(=O)N4CCCC4)ccc32)cc1 | ? | -30% | ? | · | -5 | 13µM*
CCc1ccccc1N(CC)C(=O)c1c(C)oc2ncnc(N3CCOCC3)c12 | -5% | -2% | · | · | -4 | ·
Cc1c(C(=O)N(C)C)sc2nc(-c3ccccn3)[nH]c(=O)c12 | 6% | -16% | 24% | -57* | 1 | i

Bioassay records from PubChem.
